Source: PubChem BioAssay (NCATS)
Results filed as inconclusive are left out. Calls of active or inactive are those of the source. Calls follow the shape of the dose curve; as a rule, active = well fitted curve in the direction sought with a large enough effect; inconclusive = small, poorly fitted or top-dose-only effect, or another doubt; inactive = no such curve, though single readings can be large; an effect the other way counts as inactive or inconclusive.

What was measured:
[1] = molecular target: Glutathione peroxidase 1 (Homo sapiens) (UniProt P07203); test: Primary qHTS Assay for Inhibitors of Recombinant Selenoprotein Glutathione Peroxidase 1 (GPX1) (AID 1845191); also: nearly all actives have a fitted effect of over 65% in size; also: potency is read from the fitted curve at half-maximal effect; as to activity, negative = inhibition: % is scaled to controls: 0 for no effect and ±100 for the full control effect
In short: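 GR-coupled assay: compounds preincubated 30 min at room temperature with GPX1, then reaction started with CHP; final 10 nM GPX1, 1 mM GSH, 0.5 mM CHP, 0.5 mM NADPH, 100 nM GR, 0.01% BSA, pH 7.5 Tris buffer. NADPH fluorescence (340/450 nm) read at 0 and 15 min.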

[2] = molecular target: Phospholipid hydroperoxide glutathione peroxidase GPX4 (Homo sapiens) (UniProt P36969); test: Primary qHTS Assay for Inhibitors of Recombinant Selenoprotein Glutathione Peroxidase 4 (GPX4) (AID 1845192); also: nearly all actives have a fitted effect of over 65% in size
In short: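 GR-coupled assay: recombinant GPX4 preincubated 30 min with compound at room temperature; final 200 nM GPX4, 1 mM GSH, 0.5 mM cumene hydroperoxide, 0.5 mM NADPH, 100 nM GR, 0.01% BSA, pH 7.5 Tris. NADPH fluorescence (340/450 nm) read at 0 and 15 min.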

[3] = molecular target: Luciferin 4-monooxygenase (Photinus pyralis) (UniProt P08659); test: Primary firefly luciferase (FLuc) qHTS assay for identification of artifact compounds. (AID 1845220); also: nearly all actives have a fitted effect of over 60% in size; also: potency is read from the fitted curve at half-maximal effect
In short: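 Titrated compounds were incubated 15 min at RT, protected from light, with luciferin and ATP at 10 uM; reaction started with 10 nM FLuc, luminescence imaged at 5 min, and concentration-response fitted by Hill equation.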

[4] = Primary fluorescence-based thiol-reactive (MSTI) qHTS assay for identification of artifact compounds. (AID 1845221); also: nearly all actives have a fitted effect of over 65% in size; also: potency is read from the fitted curve at half-maximal effect;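 as to activity change, negative = thiol reactive: series mostly up to about 54 µM; thiol-reactive compounds lower the probe fluorescence signal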
In short: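 First, 4 uM MSTI in 2% DMSO/PBS pH 7.4 was dispensed; next, compounds were added; then plates sat 1 h at room temperature without light. Finally, emission at 598 nm was recorded.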

[5] = tested on: Nanoluciferase (engineered Oplophorus gracilirostris luciferase); test: Primary Nanoluciferase (NLuc) qHTS assay for identification of artifact compounds. (AID 1845222);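 also: NLuc secreted into diluted conditioned medium of S16 cells; series mostly up to about 54 µM; 0% = DMSO and -100% = no enzyme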
In short: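 qHTS format, against NLuc in S16 cell-conditioned medium. Nano-Glo substrate 1:100 was added after 15 min at room temperature. Luminescence was taken after a further 5 min.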

[6] = Primary redox qHTS assay for identification of artifact compounds. (AID 1845223);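 also: 0% = DMSO and 100% = reference compound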
In short: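 Amplex Red (25 uM) and HRP (250 mU/mL) in HBSS, with compounds for 15 min, then 250 uM DTT for 30 min, room temperature, dark. Fluorescence 525/598 nm read; normalized to DMSO and 10 uM DA3003; Hill fit.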

Phospholipid hydroperoxide glutathione peroxidase GPX4 (Homo sapiens), sequence (P36969 whole entry, looked up): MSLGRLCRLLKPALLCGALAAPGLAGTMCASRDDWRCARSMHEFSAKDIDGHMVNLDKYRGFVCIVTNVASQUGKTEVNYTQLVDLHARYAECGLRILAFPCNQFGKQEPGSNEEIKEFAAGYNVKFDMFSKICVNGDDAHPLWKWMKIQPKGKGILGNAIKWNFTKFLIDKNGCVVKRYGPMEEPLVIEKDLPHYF
Glutathione peroxidase 1 (Homo sapiens), sequence (P07203 whole entry, looked up): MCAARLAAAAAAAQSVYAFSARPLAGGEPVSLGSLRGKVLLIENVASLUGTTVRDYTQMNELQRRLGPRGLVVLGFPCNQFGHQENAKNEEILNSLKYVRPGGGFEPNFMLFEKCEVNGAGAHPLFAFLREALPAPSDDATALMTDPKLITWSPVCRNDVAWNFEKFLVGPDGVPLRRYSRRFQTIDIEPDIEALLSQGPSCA

Cc1cc(-c2nc(-c3ccc(OC(F)(F)F)cc3)no2)nn1Cc1ccnc(N2CCN(C3CC3)CC2)c1
inactive: Potency [1] | Potency [2] | Potency [3] | Potency [4] | Potency [5] | Potency [6]

C/C=C(\C)C(=O)OC1C[C@@]2(COC(C)=O)O[C@H]2/C=C\[C@@]2(C)O[C@@H]2[C@H]2OC(=O)C(COC(C)=O)=C12 (stereo partly specified)
inactive: Potency [1] | Potency [2] | Potency [3] | Potency [5]
active: Potency [4] 13 µM

COc1cc(CN(CCN)C(=O)c2cccs2)ccc1OCc1ccccc1
inactive: Potency [1] | Potency [2] | Potency [3] | Potency [4] | Potency [5]

CCNC1(C(N)=O)CN(c2nc(C)nc3c(-c4ccc(Cl)cc4)c(-c4ccccc4Cl)nn23)C1
inactive: Potency [1] | Potency [2] | Potency [3] | Potency [4] | Potency [5]

CC(=O)O[C@H]1C[C@H](OC(C)=O)[C@]2(C)[C@H](CC[C@@]34O[C@@H]3C3=C(C)C(=O)O[C@@H]3C[C@H]42)C1(C)C
inactive: Potency [1] | Potency [2] | Potency [3] | Potency [4] | Potency [5]

C=C1C(=O)O[C@@H]2/C=C(/C)[C@@H](OC(C)=O)C/C=C(\C)C[C@@H](OC(=O)/C(=C/CO)CO)[C@@H]12
inactive: Potency [1] | Potency [2] | Potency [3] | Potency [4] | Potency [5]

CC1OC2OC(=O)C3(C)CC4C5(CO5)C5=CC(=O)OC(C)(C)C5=CC(=O)C4(C)C(C1=O)C23 (stereo unspecified)
active: Potency [4] 1.03 µM
inactive: Potency [1] | Potency [2] | Potency [3] | Potency [5]

COc1cc(O)cc(OC2OC(CO)C(O)C(O)C2O)c1 (stereo unspecified)
inactive: Potency [1] | Potency [2] | Potency [3] | Potency [5] | Potency [6]
active: Potency [4] 9.47 µM

COc1ccc(CCO[C@@H]2O[C@H](CO[C@H]3OC[C@](O)(CO)[C@H]3O)[C@@H](OC(=O)/C=C/c3ccc(O)c(O)c3)[C@H](O[C@@H]3O[C@@H](C)[C@H](O)[C@@H](O)[C@H]3O)[C@H]2O)cc1OC
inactive: Potency [1] | Potency [2] | Potency [3] | Potency [5] | Potency [6]
active: Potency [4] 1.58 µM

COC(=O)C1=COC(O[C@@H]2O[C@H](CO[C@@H]3O[C@H](COC(=O)/C=C\c4ccc(O)cc4)[C@@H](O)[C@H](O)[C@H]3O)[C@@H](O)[C@H](O)[C@H]2O)C2C(CO)=CCC12 (stereo partly specified)
inactive: Potency [1] | Potency [2] | Potency [3] | Potency [4] | Potency [5]

Nc1nc2c(ncn2C2OC3COP(=O)(O)OC3C2O)c(=O)[nH]1 (stereo unspecified)
inactive: Potency [1] | Potency [2] | Potency [3] | Potency [4] | Potency [5] | Potency [6]

O=C1COC2(CCN(S(=O)(=O)c3ccc(-c4ccc5cccnc5c4)cc3)CC2)CN1C1CC1
inactive: Potency [1] | Potency [2] | Potency [3] | Potency [4] | Potency [5]

Fc1ccc(N2CCN(CCC3OCCc4ccccc43)CC2)cc1 (stereo unspecified)
inactive: Potency [1] | Potency [2] | Potency [3] | Potency [4] | Potency [5]

CC(=O)O[C@H]1CC(C)(C)CC2[C@]13CO[C@@]21CCC2[C@@]4(C)CC[C@H](O[C@@H]5OC[C@H](O[C@@H]6O[C@H](CO)[C@@H](O)[C@H](O)[C@H]6O[C@@H]6OC[C@@H](O)[C@H](O)[C@H]6O)[C@H](O)[C@H]5O[C@@H]5O[C@H](CO)[C@@H](O)[C@H](O)[C@H]5O)[C@@](C)(CO)C4CC[C@@]2(C)[C@]1(C)C[C@H]3O (stereo partly specified)
inactive: Potency [1] | Potency [2] | outcome [3] inactive [at 11.6 µM] | activity change, negative = thiol reactive [4] 28.4% [at 11.5 µM] | activity, negative = inhibition [5] 2.37% [at 11.6 µM]

C=CC(C)(C)c1[nH]c2ccccc2c1C[C@@H]1NC(=O)[C@H](C)NC1=O
inactive: Potency [1] | Potency [2] | Potency [3] | Potency [5] | Potency [6]
active: Potency [4] 5.85 µM

N#Cc1ccc(-c2ccc(S(=O)(=O)Nc3cccc(N)n3)cc2)cc1
inactive: Potency [1] | Potency [2] | Potency [3] | Potency [4] | Potency [5] | Potency [6]

CCOC(=O)c1ccc(OCCC2CCN(c3ccc(C)nn3)CC2)cc1
inactive: Potency [1] | Potency [2] | Potency [3] | Potency [4] | Potency [5] | Potency [6]

CC(C)S(=O)(=O)NC[C@H](C)c1ccc(-c2ccc(CCNS(C)(=O)=O)cc2)cc1
inactive: Potency [1] | Potency [2] | Potency [3] | Potency [4] | Potency [5]

Nc1ncnc2c1c(-c1ccc(Cl)cc1)nn2-c1cccc(-c2cnnn2Cc2cccc(-c3ccccc3)c2)c1
inactive: Potency [1] | Potency [2] | Potency [3] | Potency [4] | Potency [5]

COc1cccc(CN(C(=O)CC(C)(C)C)[C@H]2C[C@H](C(=O)N3CCNCC3)N(Cc3ccc4c(c3)OCO4)C2)c1
inactive: Potency [1] | Potency [2] | Potency [3] | Potency [4] | Potency [5]

COc1ccc(Cl)c(Nc2ncnc3cc(OCC4CCN(C)CC4)c(OC)cc23)c1
inactive: Potency [1] | Potency [2] | Potency [3] | Potency [4] | Potency [5]

C=C1C(=O)OC2/C=C(\C)CC3C=C(CC/C=C(\C)CCC12)C(=O)O3 (stereo unspecified)
inactive: Potency [1] | Potency [2] | Potency [3] | Potency [4] | Potency [5] | Potency [6]

COCC(=O)NC/C=C/c1ccc2ncnc(Nc3ccc(Oc4ccc(C)nc4)c(C)c3)c2c1
inactive: Potency [1] | Potency [2] | Potency [3] | Potency [4] | Potency [5]

CN(C)C(=O)C(=O)c1cn(C)c2cc(Cl)c(C(=O)N3CCC(Cc4ccc(F)cc4)CC3)cc12
inactive: Potency [1] | Potency [2] | Potency [3] | Potency [4] | Potency [5]

C[C@@H]1CCCN1CCc1cc2cc(-c3ccc(C#N)cc3)ccc2o1
inactive: Potency [1] | Potency [2] | Potency [3] | Potency [4] | Potency [5] | Potency [6]

CN1CCN(C2CCN(C(=O)Nc3cc(Oc4ccc(NC(=O)C5(C(=O)Nc6ccc(F)cc6)CC5)c(F)c4)ccn3)CC2)CC1
inactive: Potency [1] | Potency [2] | Potency [3] | Potency [4] | Potency [5]

CC(=O)OC1CC2(C)C(CCC(C)C23Cc2c(O)cc(CO)c(C=O)c2O3)C(C)(C)C1O (stereo unspecified)
inactive: Potency [1] | Potency [2] | Potency [3] | Potency [4] | Potency [5]

C[C@@H]1O[C@@H](O[C@H]2[C@H](OC(=O)[C@]34CCC(C)(C)C[C@H]3C3=CCC5[C@@]6(C)C[C@H](O)[C@H](O[C@@H]7O[C@H](C(=O)O)[C@@H](O)[C@H](O)[C@H]7O)[C@@](C)(CO)C6[C@H](O)C[C@@]5(C)[C@]3(C)C[C@H]4O)O[C@@H](CO)[C@@H]2O)[C@H](O)[C@H](O)[C@H]1O[C@@H]1OC[C@@H](O)[C@H](O[C@H]2OC[C@](O)(CO)[C@H]2O)[C@H]1O (stereo partly specified)
inactive: outcome [1] inactive [at 9.52 µM] | outcome [2] inactive [at 9.73 µM] | outcome [3] inactive [at 11.6 µM] | activity change, negative = thiol reactive [4] 391% [at 11.5 µM] | activity, negative = inhibition [5] 1.66% [at 11.6 µM]

CC(C)(O)C1Cc2c(ccc(C(=O)CCc3ccccc3)c2O)O1 (stereo unspecified)
inactive: Potency [1] | Potency [2] | Potency [4] | Potency [5] | Potency [6]
active: Potency [3] 0.294 µM

C/C=C(\C)C(=O)OC1C(C)C2(O)C(C=C(CO)CC3(O)C(=O)C(C)=CC32)C2C(C)(C)C12OC(C)=O (stereo unspecified)
inactive: Potency [1] | Potency [2] | Potency [3] | Potency [4] | Potency [5]

CCCCCCCCC(=O)N[C@H](CN1CCCC1)[C@H](O)c1ccc2c(c1)OCCO2
inactive: Potency [1] | Potency [2] | Potency [3] | Potency [4] | Potency [5] | Potency [6]

COc1cc2c(cc1NS(=O)(=O)c1ccc(Br)cc1C)n(C)c(=O)n2C
inactive: Potency [1] | Potency [2] | Potency [3] | Potency [4] | Potency [5]

O=C(c1ccc(OC(F)F)c(C#Cc2ccccn2)c1)N1Cc2cccnc2C1
inactive: Potency [1] | Potency [2] | Potency [3] | Potency [4] | Potency [5]

COc1cc(C(C)C)c(Oc2cnc(N)nc2N)cc1I
inactive: Potency [1] | Potency [2] | Potency [3] | Potency [4] | Potency [5] | Potency [6]

c1cc(-c2cnn3cc(-c4ccc(N5CCNCC5)cc4)cnc23)c2cccnc2c1
inactive: Potency [1] | Potency [2] | Potency [3] | Potency [4] | Potency [5] | Potency [6]

C=C(C)Cn1c(SCC(=O)c2cccs2)nc2sc3c(c2c1=O)CCCC3
inactive: Potency [1] | Potency [2] | Potency [3] | Potency [4] | Potency [5] | Potency [6]

COc1ccccc1S(=O)(=O)Nc1ccc2c(c1)CN(C)C(=O)N2
inactive: Potency [1] | Potency [2] | Potency [3] | Potency [4] | Potency [5] | Potency [6]

Cc1cc(-c2ncc(-c3cccnc3)cc2/C=C/c2ccccc2)cnc1-c1cccnc1
active: Potency [1] 18 µM
inactive: Potency [2] | Potency [3] | Potency [4] | Potency [5] | Potency [6]

C=C(C(=O)OC)[C@@H]1CC=C2C=CC(=O)[C@H](C)[C@@]2(C)C1
inactive: Potency [1] | Potency [2] | Potency [3] | Potency [4] | Potency [5] | Potency [6]

C=C1C(=O)OC2CC(C)=C(C(C)CCCOC(C)=O)C(OC(=O)CC(C)CC)C12 (stereo unspecified)
inactive: Potency [1] | Potency [2] | Potency [3] | Potency [4] | Potency [5] | Potency [6]

C=C1CCC2C(C)(C(=O)O)CCCC2(C)C1CCC1=CCOC1=O (stereo unspecified)
inactive: Potency [1] | Potency [2] | Potency [3] | Potency [4] | Potency [5] | Potency [6]

Cc1nc(C(=O)N2CCC[C@H]2Cc2nnc(-c3ccccc3)o2)c(-c2ccccc2F)s1
inactive: Potency [1] | Potency [2] | Potency [3] | Potency [4] | Potency [5] | Potency [6]

C[C@@H]1O[C@@H](O[C@H]2[C@@H]3C=CO[C@@H](O[C@@H]4O[C@H](CO)[C@@H](O)[C@H](O)[C@H]4O)[C@@H]3[C@@]3(CO)O[C@@H]23)[C@H](O)[C@H](OC(=O)/C=C/c2ccccc2)[C@H]1O
inactive: Potency [1] | Potency [2] | Potency [3] | Potency [4] | Potency [5] | Potency [6]
